Source: PubChem BioAssay (NCATS)
Records with an inconclusive call do not appear. A call without a number means that no potency is given here. Active and inactive are the calls of the source. Calls come from the whole dose curve; as a rule, active = well fitted curve in the direction sought with a large enough effect; inconclusive = small, poorly fitted or top-dose-only effect, or another doubt; inactive = no such curve, though single readings can be large; an effect the other way counts as inactive or inconclusive.

What was measured:
[1] = qHTS assay for measurement of the activity of small molecule inhibitors on Zika virus induced Caspase-3 activity in human astrocytoma cells (AID 1224859)
Summary of the method: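 Readout is luminescence from Caspase-Glo 3/7 added after a 6 h ZIKV infection (2 FFU/cell) of compound-pretreated (1 h) SNB-19 cells; data expressed as % inhibition versus uninfected and infected wells.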

[2] = qHTS Screen of the MIPE 4.0 Collection Against Ewings Sarcoma (RDES) (AID 1259252); note: nearly all actives have a fitted effect of over 35% in size; note: potency is the fitted concentration of half-maximal effect
Summary of the method: (§1)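 After a 4 h attachment period in RPMI/5% FBS, cells were pin-dosed with test compounds; DMSO served as negative and 9.2 uM bortezomib (final) as positive control. Luminescent CellTiter-Glo signal at 48 h defined viability.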

[3] = qHTS Screen of the MIPE 4.0 Collection Against Ewings Sarcoma (TC71) (AID 1259253); note: nearly all actives have a fitted effect of over 40% in size; note: potency is the fitted concentration of half-maximal effect
Summary of the method: as §1

[4] = qHTS Screen of the MIPE 4.0 Collection Against Ewings Sarcoma (EW8) (AID 1259255); note: nearly all actives have a fitted effect of over 35% in size; note: potency is the fitted concentration of half-maximal effect
Summary of the method: as §1

[5] = qHTS Screen of the MIPE 4.0 Collection Against Ewings Sarcoma (TC32) (AID 1259256); note: nearly all actives have a fitted effect of over 45% in size; note: potency is the fitted concentration of half-maximal effect
Summary of the method: as §1

[6] = qHTS assay to identify small molecule inhibitors of chordoma cells - UCH-2 (AID 1259356); note: series mostly up to about 46 µM
[7] = P-glycoprotein substrates identified in KB-3-1 adenocarcinoma cell line, qHTS therapeutic library screen (AID 1346986); note: nearly all actives have a fitted effect of over 60% in size;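 note: potency is the fitted concentration of half-maximal effect; potency is for cytotoxicity meaning loss of cell viability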
Summary of the method: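 Counter-screen: cherry-picked hits retested in the KB pair and in HEK-293 pcDNA/MDR-19 cells ± tariquidar. Primary screen used 72 h CellTiter-Glo viability in KB-3-1 and KB-8-5-11.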

[8] = P-glycoprotein substrates identified in KB-8-5-11 adenocarcinoma cell line, qHTS therapeutic library screen (AID 1346987); note: nearly all actives have a fitted effect of over 65% in size; note: potency is the fitted concentration of half-maximal effect
Summary of the method: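 KB-8-5-11: colchicine-selected sub-line of KB-3-1 over-expressing P-gp; assay medium lacked colchicine. 72 h drug exposure at 37 degree C, CellTiter-Glo.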

[9] = NS1 protein of Zika virus - qHTS assay to identify small molecule inhibitors in human HEK 293 cells (AID 1347053); note: nearly all actives have a fitted effect of over 55% in size; note: potency is the fitted concentration of half-maximal effect
Summary of the method: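 Inhibition of NS1 expression was scored in HEK 293 cells given compound 1 h ahead of MR766 virus (MOI = 0.5). Following 24 h at 37 C, two anti-NS1 antibodies generated a TR-FRET signal, scaled between uninfected and infected controls.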

[10] = qHTS assay to identify small molecule inhibitors of chordoma cells - UCH-1 (AID 1259355); note: nearly all actives have a fitted effect of over 55% in size; note: potency is the fitted concentration of half-maximal effect; series mostly up to about 46 µM
Summary of the method: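 Seed 800 cells per well; incubate overnight at 37 C, 5% CO2. Add test compounds (15 concentrations), then the auranofin–topoisomerase-agent combination. Incubate 48hr, add CellTiter-Glo, wait 30min, read luminescence.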

[11] = Identifying Small Molecule Inhibitors of Pancreatic Cancer Stem Cells (SN12C, Adherent) (AID 1259358);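 note: cell survival measured after 48 h of compound exposure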; note: potency is the fitted concentration of half-maximal effect
Summary of the method: (§2)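 Adherent (2D) versus sphere (3D) formats; spheres generated 14 d in SCM beforehand. Compound transferred by pin tool after 4 h, 48 h incubation, CellTiter-Glo endpoint.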

[12] = Identifying Small Molecule Inhibitors of Pancreatic Cancer Stem Cells (Panc1, Spheroid) (AID 1259359);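 note: potency is the fitted concentration of half-maximal effect; compound exposure lasted 48 h before reading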
Summary of the method: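 Monolayer and spheroid cultures are compared. Spheroids form over 14 days in stem cell medium on hydrogel-coated low-attachment plates, then are exposed to compound for 48 h before CellTiter-Glo luminescence.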

[13] = Identifying Small Molecule Inhibitors of Pancreatic Cancer Stem Cells (SN12C, Spheroid) (AID 1259360); settings: Potency: SN12C spheroid viability; note: potency is the fitted concentration of half-maximal effect
Summary of the method: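 After a 4 h attachment period, compounds were pinned into wells and cultures held 48 h under standard incubator conditions. Viability was then measured as CellTiter-Glo luminescence following 10 min at room temperature.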

[14] = Identifying Small Molecule Inhibitors of Pancreatic Cancer Stem Cells (A278, Adherent) (AID 1259361);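 note: viability read after 48 h compound exposure; nearly all actives have a fitted effect of over 35% in size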
Summary of the method: as §2

SMILES	Potency [1]	Potency [2]	Potency [3]	Potency [4]	Potency [5]	outcome [6]	Potency [7]	Potency [8]	Potency [9]	Potency [10]	Potency [11]	Potency [12]	Potency [13]	IC50 (viability decrease) [14]
CC1(C)O[C@@H]2C[C@@H]3[C@H]4C[C@@H](F)C5=CC(=O)C=C[C@]5(C)[C@@]4(F)[C@@H](O)C[C@]3(C)[C@]2(C(=O)CO)O1	inactive	inactive	inactive	inactive	inactive	inactive	inactive	inactive	inactive	–	–	–	–	–
CN1c2cc(O)c(N=NC(N)=O)cc2CC1S(=O)(=O)O (stereo unspecified)	inactive	inactive	inactive	inactive	inactive	inactive	inactive	inactive	inactive	inactive	–	–	–	–
Nc1ccn([C@@H]2O[C@H](CO)[C@H](O)C2(F)F)c(=O)n1	inactive	0.0526 µM (active)	0.0418 µM (active)	0.0166 µM (active)	0.0187 µM (active)	inactive	–	–	0.743 µM (active)	–	–	–	–	–
CC(C)c1ccc(Cn2ccc3c4c(N)nc(NC5CC5)nc4ccc32)cc1	inactive	9.35 µM (active)	1.05 µM (active)	3.32 µM (active)	1.32 µM (active)	–	–	1.18 µM (active)	3.32 µM (active)	–	7.43 µM (active)	5.26 µM (active)	8.33 µM (active)	0.332 µM (active)
O=C(O)Cn1nnc(-c2cc(N3CCC(Oc4cc(F)ccc4Br)CC3)no2)n1	inactive	inactive	inactive	inactive	inactive	–	–	–	–	–	–	–	–	–
CC(=O)OCC(=O)[C@@]1(O)[C@H](C)C[C@H]2[C@@H]3C=C(C)C4=Cc5c(cnn5-c5ccccc5)C[C@]4(C)[C@@H]3[C@@H](O)C[C@@]21C	inactive	6.62 µM (active)	6.62 µM (active)	7.43 µM (active)	5.9 µM (active)	–	inactive	inactive	11.8 µM (active)	–	inactive	14.8 µM (active)	20.9 µM (active)	13.2 µM (active)
C=CC(=O)Nc1cc2c(Nc3ccc(F)c(Cl)c3)ncnc2cc1OCCCN1CCOCC1	inactive	20.9 µM (active)	14.8 µM (active)	16.6 µM (active)	14.8 µM (active)	–	inactive	18.4 µM (active)	–	–	23.5 µM (active)	–	20.9 µM (active)	16.6 µM (active)
CC[C@H]1CN2CCc3cc(OC)c(OC)cc3[C@H]2C[C@@H]1C[C@@H]1NCCc2cc(OC)c(OC)cc21	inactive	0.0935 µM (active)	0.059 µM (active)	0.0662 µM (active)	0.0743 µM (active)	inactive	–	1.18 µM (active)	–	–	–	–	–	–
CC1=C(CO)C(=O)O[C@@H]([C@@H](C)[C@H]2CC[C@H]3[C@@H]4C[C@H]5O[C@]56[C@@H](O)C=CC(=O)[C@]6(C)[C@@H]4CC[C@]23C)C1	inactive	0.526 µM (active)	0.526 µM (active)	0.264 µM (active)	0.209 µM (active)	–	–	1.18 µM (active)	1.48 µM (active)	–	5.26 µM (active)	1.05 µM (active)	1.66 µM (active)	0.662 µM (active)
COC(=O)C[C@](O)(CCCC(C)(C)O)C(=O)O[C@@H]1C(OC)=C[C@]23CCCN2CCc2cc4c(cc2[C@H]13)OCO4	inactive	inactive	inactive	inactive	inactive	inactive	–	8.2 µM (active)	inactive	0.199 µM (active)	–	–	–	–
O=c1[nH]c(=O)n(C2CCCO2)cc1F (stereo unspecified)	inactive	inactive	inactive	inactive	inactive	inactive	inactive	inactive	inactive	inactive	–	–	–	–
CCCCN1CCC(CNC(=O)c2c3n(c4ccccc24)CCCO3)CC1	inactive	8.33 µM (active)	9.35 µM (active)	14.8 µM (active)	13.2 µM (active)	–	–	–	–	–	inactive	–	inactive	–
C=CC(=O)Nc1cc2c(Nc3ccc(F)c(Cl)c3)ncnc2cc1C#CC(C)(C)N1CCN(C)CC1	inactive	1.87 µM (active)	2.64 µM (active)	2.35 µM (active)	1.32 µM (active)	–	9.2 µM (active)	16.4 µM (active)	13.2 µM (active)	–	13.2 µM (active)	5.26 µM (active)	6.62 µM (active)	–
CC=CC1=C(C(=O)O)N2C(=O)[C@H](NC(=O)[C@H](N)c3ccc(O)cc3)[C@@H]2SC1	inactive	inactive	inactive	inactive	inactive	inactive	–	inactive	inactive	inactive	–	–	–	–
Nc1ccn([C@@H]2CS[C@H](CO)O2)c(=O)n1	inactive	inactive	inactive	inactive	inactive	inactive	–	–	inactive	inactive	–	–	–	–
